Most compounds without a hit are left out; they make up all but 11% or so of the library.
L3MBTL1 block = inhibitors of human L3MBTL1 | Q9Y468 | Potency, µM (top dose mostly 57.1 µM), for the others: top-dose activity, negative = inhibition, hits mostly inhibitors | AID 485360 | hit rate 0.66% among 230,000 | AlphaScreen L3MBTL1–H3K9me1 peptide binding; note: % is set by controls: 0 for no effect and ±100 for the full control effect; nearly all actives have a fitted effect of over 60% in size
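Read-out is AlphaScreen signal from streptavidin donor and nickel chelate acceptor beads (10 ug/mL final each) bridging L3MBTL1 (50 nM) and biotinylated K9-monomethylated H3(1-15) peptide (75 nM), after 30 min compound exposure at room temperature.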
HP1b chromo inh = blocks HP1-beta chromodomain binding to methylated histone tails; P83916; AlphaScreen HP1-beta / biotin-H3K9me3 peptide binding; Potency, µM (series often up to 114 µM), inactives show at the top dose activity change, negative = inhibition, hits mostly inhibitors; hit rate 0.56% among 390,000; note: nearly all actives have a fitted effect of over 70% in size
Target sequence (P83916 whole entry, looked up): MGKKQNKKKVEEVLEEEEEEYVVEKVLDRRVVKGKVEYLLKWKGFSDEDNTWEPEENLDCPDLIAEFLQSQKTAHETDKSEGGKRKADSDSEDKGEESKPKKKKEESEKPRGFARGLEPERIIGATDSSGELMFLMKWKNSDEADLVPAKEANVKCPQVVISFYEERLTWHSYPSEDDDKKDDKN
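HP1-beta protein (50 nM final) preincubated 30 min at room temperature with biotinylated H3(1-18)K9me3 peptide (50 nM) in PBS pH 7.4, 0.01% Tween-20, then compound added for 30 min. AlphaScreen streptavidin donor/nickel chelate acceptor beads (10 ug/mL final), 30 min dark, luminescence read.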
BAZ2B block = inhibitors of human BAZ2B bromodomain; hit rate 4.4% among 360,000; AID 504333; Q9UIF8; AlphaScreen BAZ2B-H3K14Ac peptide displacement; Potency, µM (titrated, usually from 114 µM), for inactives: at the highest dose activity change, negative = inhibition, usual class: inhibitors; note: % is set by controls: 0 for no effect and ±100 for the full control effect; nearly all actives have a fitted effect of over 60% in size
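BAZ2B 50 nM plus b-H3(5-23)K14Ac 50 nM, PBS pH 7.4/0.01% Tween-20, 30 min RT; compound added (max 110 uM), 30 min RT; streptavidin donor/Ni-chelate acceptor beads 10 ug/mL final, 20 min dark; AlphaScreen read.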
JMJD2A Tudor = JMJD2A Tudor domain (human) inhibition; AlphaScreen JMJD2A-Tudor / H3K4me3 peptide binding; Potency, µM (series often up to 114 µM), for inactives: at the top dose activity change, negative = inhibition, hits mostly inhibitors; O75164; hit rate 4.4% among 390,000; note: % is set by controls: 0 for no effect and ±100 for the full control effect; nearly all actives have a fitted effect of over 50% in size
G9a block = inhibitors of human histone lysine methyltransferase G9a | Potency, µM (series often up to 102 µM), without a hit: top-dose activity, negative = inhibition, hits mostly inhibitors | hit rate 8.8% among 350,000 | AID 504332 | G9a H3K9 monomethylation, AlphaScreen, 2 h | Q96KQ7; note: % is set by controls: 0 for no effect and ±100 for the full control effect; nearly all actives have a fitted effect of over 75% in size
Target sequence (Q96KQ7 913-1193 limits assumed): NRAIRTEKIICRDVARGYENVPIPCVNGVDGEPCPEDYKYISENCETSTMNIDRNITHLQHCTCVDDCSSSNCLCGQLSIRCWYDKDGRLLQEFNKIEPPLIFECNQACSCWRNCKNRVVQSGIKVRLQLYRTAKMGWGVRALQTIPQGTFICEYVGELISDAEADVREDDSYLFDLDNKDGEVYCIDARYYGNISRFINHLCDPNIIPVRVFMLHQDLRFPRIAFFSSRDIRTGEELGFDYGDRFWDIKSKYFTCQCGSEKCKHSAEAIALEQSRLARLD
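G9a (20 nM) was preincubated 15 min with compound, then reacted 2 h at room temperature with 500 nM biotin-H3K9 peptide and 20 µM SAM. Monomethyl-H3K9 detected by AlphaScreen using anti-H3K9me1 antibody.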
The depositor's hits bear a star; ? = inconclusive; nt = no result shown; [ ] = remark or other dose. Calls come from the whole dose curve; as a rule, active = well fitted inhibition curve with a large enough effect; inconclusive = small, poorly fitted or top-dose-only effect; inactive = no such curve, though single readings can be large or run the other way. Potency is the fitted concentration of half-maximal effect.

SMILES | L3MBTL1 block | HP1b chromo inh | BAZ2B block | JMJD2A Tudor | G9a block
N#Cc1cc2ccccc2nc1SCC(=O)NC1CC1 | nt | 36% | -19% | -2% | 50µM*
COc1ccc2c(c1)c1nnc(SC)nc1n2Cc1ccccc1 | nt | 18% | nt | -19% | nt
Cc1ccc(Cl)cc1N1C(=O)N(Cc2ccc(C#N)cc2)c2ccccc2S1(=O)=O | nt | 48% | -10% | -5% | 8%[59 µM]
O=C(COC(=O)CNS(=O)(=O)/C=C/c1ccccc1)Nc1cccc2ccccc12 | -4% | 26% | -22% | 1% | 50µM*
Cc1cccc(-n2c(SCc3ccc([N+](=O)[O-])cc3)nnc2-c2c[nH]c3ccccc23)c1 | 1% | -20% | -27% | ? | 45µM*
CC(=O)[C@]1(O)Cc2c(O)c3c(c(O)c2[C@@H](O[C@H]2C[C@H](N)[C@H](O)[C@H](C)O2)C1)C(=O)c1ccccc1C3=O | nt | -38% | nt | ? | 13µM*
CC(NCC1(N2CCOCC2)CCCCC1)C(=O)Nc1ccc(Cl)cc1Cl (stereo not given) | nt | 2% | 50µM* | -15% | 32µM*
COC(=O)c1ccccc1NC(=O)CSc1c2c(nc3ccc(Cl)cc13)CCCC2 | nt | 24% | nt | -17% | 22%[59 µM]
COc1cccc(C2C=C(Nc3ccccc3)C(=O)N2c2ccccc2)c1 (stereo not given) | 7% | 27% | 11% | -18% | 45µM*
O=C(CN1CCCC1)N1c2ccccc2Sc2ccc(Cl)cc21 | -2% | 7% | -32% | -24% | nt
FC(F)C(F)(F)Oc1cccc(-c2n[nH]c(=S)n2Cc2ccccc2)c1 | -10% | -14% | -4% | -35% | 3%[0.501 µM]
COC(=O)CCNC(=O)Cc1c(C)n(C(=O)c2ccc(Cl)cc2)c2ccc(OC)cc12 | nt | 4% | -20% | -25% | 50µM*
CN(C)c1ccc(N=Nc2ccccc2C(=O)OCC(=O)NCC2CCCCC2)cc1 | 11µM* | ? | 8.9µM* | 7.9µM* | 7.9µM*
CCOC(=O)COc1ccc(C)cc1C(=O)c1ccn2nc(-c3ccc(F)cc3)cc2n1 | nt | 45% | -3% | 4% | 6%[59 µM]
O=c1[nH]n(CCO)c(=O)c2cccnc12 | -2% | -14% | ? | 56µM* | ?
COC(CNC(=O)C1CCN(S(=O)(=O)c2ccc3nc4c(c(C(=O)O)c3c2)CC(C)CC4)CC1)OC (stereo not given) | nt | 10% | ? | -26% | 32µM*
COc1cccc(-c2nc(N3CCN(C)CC3)c3ccccc3n2)c1 | nt | nt | nt | nt | -4%[0.501 µM]
CCS(=O)(=O)N1CCN(C2CCC(c3ccccc3)CC2)CC1 (stereo not given) | -4% | nt | 50µM* | nt | 10µM*
CCOC(=O)Cc1csc(NC(=O)/C=C/c2ccco2)n1 | nt | 20% | -28% | -22% | 50µM*
CSc1ccc(CNC(=O)c2ccccc2NC(=O)c2nsc3ccccc23)cc1 | nt | 4%[57 µM] | -11% | -8% | -20%[59 µM]
COc1cc(OC)cc(C(=O)Oc2ccc(/C=N/Nc3nc4ccccc4s3)cc2OC)c1 | -6% | 1% | -11% | -29% | 28µM*
COc1ccc(-c2nn3c(-c4ccccn4)nnc3s2)cc1OC | 0% | 16% | 45µM* | ? | 16%[59 µM]
CC(=O)/C=C\c1ccccc1OC(=O)c1cc2ccccc2oc1=O | 8% | 23% | -3% | -12% | nt
CCOc1ccc(C(=O)CN2CCN(S(=O)(=O)c3ccc(OC)cc3)CC2)cc1 | 6% | 50% | -1% | -32% | 13µM*
CC(=O)c1cccc(NC(=O)N2CCC(CN3CCCCC3)CC2)c1 | nt | -5% | 3% | -14% | -3%[59 µM]
SMILES | L3MBTL1 block | HP1b chromo inh | BAZ2B block | JMJD2A Tudor | G9a block
Cc1ccc(NC(=O)c2nnn(CC(=O)Nc3ccc(C)c(Cl)c3)c2N)c(C)c1 | nt | 44% | 11%[57.1 µM] | -11% | 7%[59 µM]
C/C(=N\Nc1cccc(C(F)(F)F)c1)c1ccc(O)cc1 | -16% | ? | ? | 45µM* | 8.9µM*
Cc1cc(-c2ccccc2)nc(N/N=C/c2ccccc2)n1 | nt | 11% | -3% | -24% | -7%
O=C(NNC(=O)c1ccco1)c1csc(N2CCOCC2)n1 | 1% | 37% | ? | -1% | 7.1µM*
O=S(=O)(c1ccccc1)c1nnn2c1nc(NCc1cccs1)c1sccc12 | nt | 41% | -12% | -12% | -24%[59 µM]
COc1ccc(N=Nc2ccc3ccccc3c2)c(O)c1 | ? | 3.2µM* | 5.6µM* | 10µM* | 10µM*
O=c1c(-c2ccc(Cl)cc2)nc2cnc(N3CCOCC3)nc2n1-c1ccccc1 | nt | nt | nt | nt | 10%[0.501 µM]
Nc1c(Cl)ncnc1N/N=C/c1ccncc1 | 0% | 32% | -9% | 1% | 45µM*
O=C(Cn1c(=O)c2cccn2c2ccc(F)cc21)NCCCN1CCN(c2ccccc2F)CC1 | nt | 25% | -31% | -20% | 45µM*
CC(C)(C)C(=O)Nc1cccc(C(=O)OCc2cc(=O)n3nc(C4CC4)sc3n2)c1 | nt | 24% | -18% | -8% | ?
O=C(Nc1nnc(-c2cccs2)o1)c1ccco1 | nt | 45% | 35µM* | 45µM* | 10µM*
CCN(CC(=O)Nc1c(F)cccc1F)C(=O)CCc1nc2sc3c(c2c(=O)[nH]1)CCCC3 | ? | -12% | 50µM* | ? | 2%[0.501 µM]
O=S(=O)(c1ccc(N2CCOCC2)c(Cl)c1)N1CCOCC1 | nt | 31% | 1% | -5% | 3%
O=C1CC(/C=C/c2ccncc2)=Nc2ccccc2N1 | nt | 37% | -20% | -12% | 40µM*
CCOc1ccc(NS(=O)(=O)c2cc3c(cc2C)N(C)CCO3)cc1 | -8% | -13% | -32% | ? | 0%
O=C(NCCCN1CCOCC1)C1Cc2c(ccc3ccccc23)O1 (stereo not given) | 33% | 23% | 0% | -13% | 8%
O=c1[nH]c2ccc(NCc3ccc(-c4ccccc4F)o3)cc2[nH]1 | nt | 28% | -10% | -16% | -25%[59 µM]
CC(=O)c1ccc(N2CCN(S(=O)(=O)c3cccc4nsnc34)CC2)cc1 | -11% | ? | -25% | ? | -31%
O=C(Nc1ccc2nc(-c3ccco3)c(-c3ccco3)nc2c1)N1CCCC1 | nt | 10µM* | nt | 14µM* | nt
COc1ccc(N2CCN(CCCNC(=O)c3ccc(CS(=O)(=O)c4ccc(Cl)cc4)o3)CC2)cc1 | nt | 22% | 28µM* | 14% | 50µM*
CCOC(=O)C1CCN(C(=O)Nc2ccc(OCc3ccccc3)cc2)CC1 | 8% | 18% | 0% | 1% | -8%[59 µM]
CC(=O)c1cccc(NS(=O)(=O)c2ccc3[nH]c4c(c3c2)CCCCCC4)c1 | nt | 3%[57 µM] | -27% | ? | ?
Cc1cc2c(NC(=O)CC(C)(C)CC(=O)O)cccc2nn1 | nt | 24% | 50µM* | -19% | nt
CCc1cccc(CC)c1NC(=S)NCc1nc2ccccc2[nH]1 | 6%[11.4 µM] | 17% | ? | -21% | -41%
COc1ccccc1C(=O)Nc1nc2ccccc2s1 | 34%[2.29 µM] | 39% | 38% | -4% | 5%[0.501 µM]
CCOc1ccccc1NC(=O)Cn1c(=O)n(CCCCC(=O)NCCCOC)c(=O)c2ccccc21 | nt | 80% | 79µM* | 9% | 44%[59 µM]

High-throughput results from PubChem BioAssay.
